According to PubChem BioAssay:
Values without a mark were called inactive. Activity calls are given as the source filed them.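 The calls were made as follows, unless noted: active = mean inhibition over 43.08%, the solvent-only control mean plus 3 SD; inactive = the rest.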

Columns and labels:
[1] = biological target: Nuclear receptor coactivator 3 (Homo sapiens) (UniProt Q9Y6Q9); experiment: NCOA3 GAL4-fusion reporter inhibition – cell-based, luminescence, quadruplicate, confirmation (AID 588792); details: HEK293 GAL4-SRC3 luciferase reporter, at 3.6 µM, stronger effect = higher value;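 also: 0% = DMSO treated cells and 100% = gossypol at 36 µM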
Sequence of Nuclear receptor coactivator 3 (Homo sapiens) (Q9Y6Q9 whole entry, looked up, the tested form may be a part): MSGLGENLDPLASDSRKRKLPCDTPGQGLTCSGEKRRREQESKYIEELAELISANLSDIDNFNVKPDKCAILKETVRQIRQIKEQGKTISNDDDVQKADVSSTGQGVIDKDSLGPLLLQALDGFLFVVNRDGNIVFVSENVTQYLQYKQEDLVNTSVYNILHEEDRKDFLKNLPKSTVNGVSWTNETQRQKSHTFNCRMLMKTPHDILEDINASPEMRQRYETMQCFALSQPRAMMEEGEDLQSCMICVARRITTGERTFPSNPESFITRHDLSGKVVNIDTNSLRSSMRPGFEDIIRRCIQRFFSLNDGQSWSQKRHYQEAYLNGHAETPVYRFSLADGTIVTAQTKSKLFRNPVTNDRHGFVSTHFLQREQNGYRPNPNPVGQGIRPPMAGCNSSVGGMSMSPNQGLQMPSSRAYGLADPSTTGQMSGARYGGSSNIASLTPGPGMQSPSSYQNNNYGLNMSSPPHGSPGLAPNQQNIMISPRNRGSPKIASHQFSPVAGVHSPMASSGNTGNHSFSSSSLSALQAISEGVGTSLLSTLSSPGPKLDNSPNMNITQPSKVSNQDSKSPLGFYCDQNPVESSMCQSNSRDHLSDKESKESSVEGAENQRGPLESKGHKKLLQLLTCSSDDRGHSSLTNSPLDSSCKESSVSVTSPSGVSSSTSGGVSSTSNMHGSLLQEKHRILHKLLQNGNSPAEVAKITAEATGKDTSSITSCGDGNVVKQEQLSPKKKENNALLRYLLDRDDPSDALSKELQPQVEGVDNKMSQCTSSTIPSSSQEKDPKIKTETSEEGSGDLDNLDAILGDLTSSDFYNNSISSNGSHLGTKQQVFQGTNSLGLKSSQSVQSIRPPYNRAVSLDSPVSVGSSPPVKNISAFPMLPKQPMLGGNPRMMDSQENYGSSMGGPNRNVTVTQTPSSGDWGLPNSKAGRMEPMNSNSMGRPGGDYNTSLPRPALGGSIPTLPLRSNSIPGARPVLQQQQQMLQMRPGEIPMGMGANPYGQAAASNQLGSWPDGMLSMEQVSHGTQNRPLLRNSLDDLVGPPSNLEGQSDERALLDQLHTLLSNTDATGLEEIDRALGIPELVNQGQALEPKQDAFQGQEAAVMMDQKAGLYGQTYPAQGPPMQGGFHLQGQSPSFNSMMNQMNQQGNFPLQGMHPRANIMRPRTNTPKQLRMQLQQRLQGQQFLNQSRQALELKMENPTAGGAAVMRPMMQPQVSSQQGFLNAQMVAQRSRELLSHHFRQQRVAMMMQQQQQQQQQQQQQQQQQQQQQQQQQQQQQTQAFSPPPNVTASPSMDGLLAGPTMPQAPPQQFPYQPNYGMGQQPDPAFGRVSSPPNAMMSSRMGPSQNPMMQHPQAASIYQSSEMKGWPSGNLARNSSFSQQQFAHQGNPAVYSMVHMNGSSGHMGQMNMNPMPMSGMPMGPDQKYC

[2] = system: transactivating tegument protein VP16 (Human herpesvirus 1), Gal4-VP16 luciferase reporter; experiment: repression of VP16-driven luciferase reporter – cell-based, luminescence, high throughput, counter-screen for SRC3 inhibitor project (AID 588794; in the data active = inhibition above about 30%); details: mammalian cells, at 3.6 µM, stronger effect = higher value

SMILES: COc1cccc(N2CCN(CC(=O)Nc3ccccc3C(=O)NCc3ccccc3)CC2)c1
- inhibition [1]: -32.3%
- inhibition [2]: 7.53%

SMILES: COc1ccc(C)cc1NS(=O)(=O)c1ccc(NC(=O)CN(c2cc([N+](=O)[O-])ccc2C)S(C)(=O)=O)cc1
- inhibition [1]: 58.6% (active)
- inhibition [2]: -20%

SMILES: O=c1c2ccccc2cnn1CCOc1ccccc1
- inhibition [1]: -15.3%
- inhibition [2]: -21.5%

SMILES: Cn1nc(C(C)(C)C)cc1C(=O)NCc1ccc(N2CCCC2=O)cc1
- inhibition [1]: 10.7%
- inhibition [2]: 38.8% (active)

SMILES: CC1=C(C(=O)N(C)C)CC(CC(=O)NCCCCc2ccccc2)C(=O)N1Cc1ccc(C(C)(C)C)cc1 (configuration not stated)
- inhibition [1]: -10.1%
- inhibition [2]: -1.43%

SMILES: CCc1c(C)nc2ncnn2c1NCCc1ccc(Cl)cc1
- inhibition [1]: 23.3%
- inhibition [2]: 25.9%

SMILES: Nc1ccccc1-c1ccc([N+](=O)[O-])cc1
- inhibition [1]: 5.58%
- inhibition [2]: 33.1% (active)

SMILES: C=CCSc1nsc(NC(=O)Nc2ccc(F)cc2)n1
- inhibition [1]: -4.43%
- inhibition [2]: -4.12%

SMILES: CCN(CC)c1ccc(Nc2nc(N3CCOCC3)c3ccccc3n2)cc1
- inhibition [1]: 4.45%
- inhibition [2]: 20.2%

SMILES: Nc1nc2c(F)cccc2s1
- inhibition [1]: -3.71%
- inhibition [2]: 0.2%

SMILES: CC(=O)N1CCc2cc(S(=O)(=O)NCCC(=O)NCCc3ccc(Cl)cc3)ccc21
- inhibition [1]: -9.13%
- inhibition [2]: 1.52%

SMILES: Cc1sc2ncnc(Sc3nnnn3-c3ccccc3)c2c1C
- inhibition [1]: 0.37%
- inhibition [2]: -6.56%

SMILES: O=C(CCN1CCOCC1)N/N=C/c1cc(Br)cc(Br)c1O
- inhibition [1]: 13.6%
- inhibition [2]: 7.46%

SMILES: Cc1ccc(-c2c[n+](Cc3ccc(Cl)c(Cl)c3)c3n2CCC3)cc1
- inhibition [1]: 17.6%
- inhibition [2]: 25.3%

SMILES: Cc1cccc(C2(c3cccc(C)c3)CC2C(=O)Nc2ccc([N+](=O)[O-])cc2O)c1 (configuration not stated)
- inhibition [1]: 7.2%
- inhibition [2]: 8.99%

SMILES: CCCCCn1c(=O)[nH]c2cc(C(=O)N3CCN(c4ccc(C(C)=O)cc4)CC3)ccc2c1=O
- inhibition [1]: 0.25%
- inhibition [2]: 21.7%

SMILES: Cc1cc(Br)cc(/C=N/NC(=O)c2ccc3c(c2)OCO3)c1O
- inhibition [1]: 18.9%
- inhibition [2]: 26.3%

SMILES: COc1cc(/C=C2\SC(=S)N(CCC(=O)NC3CCCC3)C2=O)cc(OC)c1OC
- inhibition [1]: -4.46%
- inhibition [2]: 9.3%

SMILES: O=C(OC1C2CCC1C1CN(CCc3ccccc3)CC12)c1ccccc1 (configuration not stated)
- inhibition [1]: 11.2%
- inhibition [2]: 18%

SMILES: CCN(C(=O)c1cnc(OC)cc1C(F)(F)F)c1ccc(Cl)cc1
- inhibition [1]: 9.44%
- inhibition [2]: 4.62%

SMILES: COC(=O)/C(C#N)=C\c1c(OC)[nH]c2ccccc12
- inhibition [1]: 18.6%
- inhibition [2]: 12.4%

SMILES: Nc1cccc2c1C(=O)N(C(=O)c1cccc(S(=O)(=O)N3CCCCCC3)c1)C2=O
- inhibition [1]: 1.95%
- inhibition [2]: -5.22%

SMILES: COc1ccc(CNC(=O)[C@H](Cc2ccccc2)NC(=O)C2CCN(C(=O)[C@H](C)N)CC2)cc1
- inhibition [1]: 12.2%
- inhibition [2]: -2.01%

SMILES: CC(C)Nc1nc(Cl)nc(NNC(=O)C(C)Oc2ccccc2)n1 (configuration not stated)
- inhibition [1]: -3.52%
- inhibition [2]: 4.03%

SMILES: CCN1C/C(=C/c2ccc(N3CCOCC3)cc2)C(=O)/C(=C/c2ccc(N3CCOCC3)cc2)C1
- inhibition [1]: 40.8%
- inhibition [2]: 22.6%

SMILES: CC(=O)c1ccc(Sc2nnnn2-c2ccccc2)c([N+](=O)[O-])c1
- inhibition [1]: 11.4%
- inhibition [2]: -10.4%

SMILES: COc1cc2[nH]c3c(Cl)ncnc3c2cc1OC
- inhibition [1]: 32.2%
- inhibition [2]: 16.2%

SMILES: O=C(Nc1ccc2c(c1)CCC2)C1CCN(c2c3c(nc4ncnn24)CCC3)CC1
- inhibition [1]: 13.5%
- inhibition [2]: 13.2%

SMILES: Cc1ccc(S(=O)(=O)C(C#N)c2nc3ccccc3nc2N2CCN(C)CC2)cc1 (configuration not stated)
- inhibition [1]: 19.1%
- inhibition [2]: -2.04%

SMILES: CCCC(=O)NC(NC(=S)Nc1ccc(N=Nc2ccccc2)cc1)C(Cl)(Cl)Cl (configuration not stated)
- inhibition [1]: 3.89%
- inhibition [2]: 18.1%

SMILES: CC(=NNC(=O)c1ccncc1)c1ccc2ccccc2c1O
- inhibition [1]: 45.1% (active)
- inhibition [2]: 32.6% (active)

SMILES: COc1ccccc1C(=O)OCC(=O)c1ccc(CNC(C)=O)s1
- inhibition [1]: 10.4%
- inhibition [2]: -0.94%

SMILES: CCOC(=O)C1=C(C)N[C@@]2(O)c3ccccc3C(=O)[C@@]12O
- inhibition [1]: 2.93%
- inhibition [2]: -4.31%

SMILES: COc1ccc(-n2c(C)cc(C(=O)COc3ccc(C)nc3[N+](=O)[O-])c2C)cc1
- inhibition [1]: 14.4%
- inhibition [2]: 10.7%

SMILES: Cc1cc(C=C2C(=O)c3ccccc3C2=O)c(C)n1-c1ccccc1
- inhibition [1]: 67.5% (active)
- inhibition [2]: 43.2% (active)

SMILES: Brc1ccc(N=Nc2ccc3ccccc3n2)cc1
- inhibition [1]: 51.2% (active)
- inhibition [2]: 33.7% (active)

SMILES: Cc1ccc(NC(=O)c2cccc(S(=O)(=O)NCc3ccccc3)c2)nc1
- inhibition [1]: -3.03%
- inhibition [2]: 6.44%

SMILES: Cc1cc(C(F)(F)F)c(C#N)c(SCC(=O)Nc2nc3ccccc3s2)n1
- inhibition [1]: 49.7% (active)
- inhibition [2]: 37.2% (active)

SMILES: CCN(c1ccccc1)S(=O)(=O)c1ccc(C(=O)Nc2nnc(-c3ccco3)o2)cc1
- inhibition [1]: 8.7%
- inhibition [2]: 9.19%

SMILES: c1ccc2c(c1)OCC(CNc1ncnc3sccc13)O2 (configuration not stated)
- inhibition [1]: 1.57%
- inhibition [2]: 37.9% (active)

SMILES: Cc1ccc(-c2c[n+]3c(n2-c2ccccc2)SCC3)cc1
- inhibition [1]: 8.17%
- inhibition [2]: 24.7%

SMILES: O=C(CN1C(=O)c2ccccc2S1(=O)=O)c1ccc(F)cc1
- inhibition [1]: -13.1%
- inhibition [2]: 17.6%

SMILES: CCCC(=O)NC(c1ccc(OC)cc1)c1ccc2cccnc2c1O (configuration not stated)
- inhibition [1]: 57.7% (active)
- inhibition [2]: 63.7% (active)

SMILES: COc1ccccc1N1CCN(C(=O)C2CCCN(S(=O)(=O)c3ccc4c(c3)CCCN4C(C)=O)C2)CC1 (configuration not stated)
- inhibition [1]: -12.2%
- inhibition [2]: 8.25%

SMILES: O=C(N/N=C/c1cc(Br)ccc1O)c1cccc(N2CCCC2=O)c1
- inhibition [1]: 1.45%
- inhibition [2]: 30.7% (active)

SMILES: COc1ccc(CCN2C(=O)c3cccc4c(C(=O)N5CCCCC5)ccc(c34)C2=O)cc1OC
- inhibition [1]: -2.54%
- inhibition [2]: 3.93%

SMILES: NC(=S)NNc1ccc(Cl)c(Cl)c1
- inhibition [1]: 12.7%
- inhibition [2]: -0.23%

SMILES: Cc1ccc(C(=O)OCC(=O)Nc2sccc2C(N)=O)cc1NC(=O)c1ccco1
- inhibition [1]: 18.4%
- inhibition [2]: 11.5%

SMILES: FC(F)(F)c1cccc(Nc2cc(-c3ccccc3)nc3ncnn23)c1
- inhibition [1]: -2.25%
- inhibition [2]: -0.93%

SMILES: CSc1cccc(N/C(=N/S(=O)(=O)c2ccccc2)NN)c1
- inhibition [1]: 5.54%
- inhibition [2]: 0.02%

SMILES: O=C(Nc1ccc(Oc2cccnc2)nc1)c1ccc(C(F)(F)F)cc1
- inhibition [1]: 17.2%
- inhibition [2]: 37.1% (active)

SMILES: COc1ccc(NC(=O)c2cc(C3CC3)nc3c2cnn3C(C)C)cc1OC
- inhibition [1]: -12.8%
- inhibition [2]: -3.62%

SMILES: Cc1cccc(N2CCN(C(=O)C3CCN(c4ncnc5c4nc4n5CCCCC4)CC3)CC2)c1C
- inhibition [1]: -4.11%
- inhibition [2]: 11.5%

SMILES: O=C(O)c1ccc(Cl)c(S(=O)(=O)NCc2cccnc2)c1
- inhibition [1]: 0.83%
- inhibition [2]: -9.62%

SMILES: CCN(CC(=O)Nc1ccccc1C(F)(F)F)C(=O)c1ccc(N2C(=O)CCC2=O)cc1
- inhibition [1]: -1.4%
- inhibition [2]: 2.68%

SMILES: CCc1cccc(CC)c1NC(=O)CSc1nc2ccc(N3C(=O)C4C(C3=O)[C@H]3C=C[C@@H]4C3)cc2s1 (some centres not stated)
- inhibition [1]: 1.87%
- inhibition [2]: 10.2%

SMILES: COc1ccc(N/N=C/c2c(C(=O)O)ccc3ccccc23)cc1
- inhibition [1]: 31.2%
- inhibition [2]: 36.5% (active)

SMILES: OC[C@H]1O[C@@H](Oc2ccc(O)cc2)[C@H](O)[C@@H](O)[C@@H]1O
- inhibition [1]: 7.6%
- inhibition [2]: -4.32%

SMILES: CCN(CC)CCOc1c(Br)ccc2c1sc1nc3n(c(=O)c12)CCC3
- inhibition [1]: -18.1%
- inhibition [2]: 2.47%

SMILES: NCCCn1c(C(=O)c2cc(Cl)c(N)c(Cl)c2)c2ccc([N+](=O)[O-])cc2[n+]1[O-]
- inhibition [1]: 26.8%
- inhibition [2]: 9.54%

SMILES: CC(=O)c1c(C)n(-c2ccc(Br)cc2)c2ccc(O)cc12
- inhibition [1]: 53.3% (active)
- inhibition [2]: 30.8% (active)

SMILES: COc1ccc(S(=O)(=O)Nc2cc([N+](=O)[O-])ccc2OC)cc1
- inhibition [1]: -7.49%
- inhibition [2]: 2.4%

SMILES: COc1ccc(NC(=O)c2ccc(-c3ccccc3)cc2)cc1S(=O)(=O)N1CCOCC1
- inhibition [1]: 12%
- inhibition [2]: 34.6% (active)

SMILES: COc1ccc2[nH]c(C(=O)N/N=C/c3ccc(O)cc3O)cc2c1
- inhibition [1]: 54.5% (active)
- inhibition [2]: 45.9% (active)

SMILES: Cn1nc(CC(=O)Nc2ccc(N3CCN(C(=O)OC(C)(C)C)CC3)cc2)c2ccccc2c1=O
- inhibition [1]: 17.6%
- inhibition [2]: 42.2% (active)

SMILES: CC(C(=O)c1ccc(-c2ccccc2)cc1)[n+]1ccccc1 (configuration not stated)
- inhibition [1]: 5.63%
- inhibition [2]: 19.5%

SMILES: O=C(CCc1ccncc1)NC1CCCc2c1cnn2-c1ccc(F)cc1F (configuration not stated)
- inhibition [1]: 0.71%
- inhibition [2]: 18.6%

SMILES: O=C(NCCc1ccccn1)C(F)(F)C(F)(F)C(F)(F)C(F)(F)C(F)(F)C(F)(F)C(F)(F)C(F)F
- inhibition [1]: 9.78%
- inhibition [2]: -4.16%

SMILES: O=C(CNc1cccc([N+](=O)[O-])c1)N/N=C/c1ccc([N+](=O)[O-])o1
- inhibition [1]: 32.3%
- inhibition [2]: 14.3%

SMILES: CC(=O)c1ccc(N2CCN(C(=O)c3nn(Cc4ccccc4)c(=O)c4ccccc34)CC2)cc1
- inhibition [1]: 13.9%
- inhibition [2]: -1.19%

SMILES: O=C(N/N=C/c1cc(Br)c(Br)s1)c1ccncc1
- inhibition [1]: 31.1%
- inhibition [2]: 18.5%
